High-throughput results (PubChem BioAssay)
Hits are enriched below; roughly 4% of the tested compounds scored in any of these assays.
Mdm2 MdmX PPI: inhibitors of human Mdm2/MdmX interaction; O15151+Q00987; SaOS-2 split-luciferase Mdm2/MdmX complementation, luminescence; inhibition, % at 8 µM; 330,000 compounds, 3% hits; AID 485346;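 active = inhibition of at least 50% at 8 µM in the primary screen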
Target sequence (O15151 whole entry, looked up): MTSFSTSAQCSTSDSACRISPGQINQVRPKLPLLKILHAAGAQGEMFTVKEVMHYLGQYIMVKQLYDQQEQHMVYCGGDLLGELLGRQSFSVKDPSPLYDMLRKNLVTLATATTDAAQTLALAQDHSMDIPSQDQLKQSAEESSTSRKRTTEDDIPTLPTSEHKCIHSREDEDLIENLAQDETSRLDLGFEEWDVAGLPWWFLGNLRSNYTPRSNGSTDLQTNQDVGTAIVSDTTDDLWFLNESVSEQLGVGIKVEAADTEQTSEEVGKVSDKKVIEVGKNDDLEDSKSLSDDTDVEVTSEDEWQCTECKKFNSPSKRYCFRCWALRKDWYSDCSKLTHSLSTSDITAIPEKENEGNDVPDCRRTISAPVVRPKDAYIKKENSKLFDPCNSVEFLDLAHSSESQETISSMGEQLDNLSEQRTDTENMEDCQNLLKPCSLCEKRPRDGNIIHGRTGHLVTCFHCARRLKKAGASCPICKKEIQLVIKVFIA
Target sequence (Q00987 whole entry, looked up): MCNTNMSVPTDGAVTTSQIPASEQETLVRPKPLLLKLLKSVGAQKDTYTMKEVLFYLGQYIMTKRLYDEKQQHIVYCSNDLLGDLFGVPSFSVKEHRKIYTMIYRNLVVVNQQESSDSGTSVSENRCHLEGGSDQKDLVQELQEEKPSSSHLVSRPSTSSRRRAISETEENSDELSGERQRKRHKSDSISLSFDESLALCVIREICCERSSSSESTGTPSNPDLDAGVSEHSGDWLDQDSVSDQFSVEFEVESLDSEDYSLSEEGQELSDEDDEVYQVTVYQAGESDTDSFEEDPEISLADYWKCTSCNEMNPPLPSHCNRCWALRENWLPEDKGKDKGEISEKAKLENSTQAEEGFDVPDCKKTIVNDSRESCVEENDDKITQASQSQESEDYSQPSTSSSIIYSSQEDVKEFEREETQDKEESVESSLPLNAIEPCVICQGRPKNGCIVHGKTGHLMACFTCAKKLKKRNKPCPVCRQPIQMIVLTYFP
Shn3 inh set2: inhibitors of Schnurri-3 3'UTR reporter in osteoblasts. Clone20 osteoblast Shn3 3'UTR firefly luciferase, 24 h. inhibition, % at 12.5 µM. 360,000 compounds, 0.52% hits. AID 588674;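 active = mean inhibition of at least 75% with every replicate also reaching 75%; inconclusive = mean inhibition at least 75% but some replicate below; inactive = mean inhibition below 75%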
Beta apoptosis: blocks beta cell apoptosis; AID 435005; 300,000 compounds, 0.8% hits; protection from apoptosis, % (concentration not given with the values); INS-1E cytokine-induced death, ATP luminescence, 48 h; percent of positive-control rescue, neutral wells zero;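 active = Every replicate reaches about 75%, or at least half do and their mean reaches it too, limit read from the data; inconclusive = At least half of replicates reach the limit but their mean does not; inactive = Under half of replicates reach the limit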;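 note: higher means more ATP so stronger rescue from cytokine killing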
PAX8 reporter: PAX8 transcriptional activity inhibition; 360,000 compounds, 1.2% hits; AID 652154; RMG-I TPO-luciferase reporter, SteadyGlo, 24 h; inhibition, % at 12.6 µM;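 active = mean replicate inhibition at least 60% with every replicate also reaching 60%; inconclusive = only one of the two criteria is met; inactive = mean below 60% and not all replicates reaching 60%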;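 note: luciferase light reporting Pax8 driven TPO promoter activity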
Gli-Sufu antag: blocks Gli-Sufu signaling in a luciferase reporter. Sufu-KO-LIGHT fibroblasts, Gli luciferase reporter luminescence. inhibition, % at 5 µM. 340,000 compounds, 0.74% hits. AID 588413;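 active = inhibition above about 55%, limit read from the data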
CSC inhib: blocks cancer stem cells; cancer stem cell-like cells viability, luminescence; AID 2717; 300,000 compounds, 1.1% hits; inhibition, % at 7.5 µM; in the data active = inhibition above about 75%; inconclusive = no clear call, values can overlap the other calls; tested in HMLE shEcad cells
Large screens that a line does not name were inactive; ! = a repeat was not active.

Cc1noc(C)c1S(=O)(=O)Nc1ccc2c(c1)CC(=O)N([C@H](C)CO)C[C@@H](C)[C@@H](CN(C)CC1CCCCC1)O2	none (no result: Mdm2 MdmX PPI, Shn3 inh set2, Beta apoptosis, Gli-Sufu antag, CSC inhib)
CCCCc1c(Cc2ccccc2)ncn1CCc1ccccc1OC	PAX8 reporter 62.4 (no result: Mdm2 MdmX PPI, Shn3 inh set2, Beta apoptosis, Gli-Sufu antag, CSC inhib)
C[C@@H]1CN([C@@H](C)CO)C(=O)c2cc(NC(=O)Nc3ccc(F)cc3)ccc2O[C@H]1CN(C)C	none (no result: Mdm2 MdmX PPI, Shn3 inh set2, Beta apoptosis, Gli-Sufu antag, CSC inhib)
C[C@@H]1CN([C@@H](C)CO)C(=O)CCCn2cc(nn2)CO[C@H]1CN(C)Cc1ccc2cccnc2c1	none (no result: Mdm2 MdmX PPI, Shn3 inh set2, Beta apoptosis, Gli-Sufu antag, CSC inhib)
C[C@H]1CN([C@@H](C)CO)C(=O)Cc2cc(NC(=O)Cc3ccccc3)ccc2O[C@@H]1CN(C)CC1CC1	none (no result: Mdm2 MdmX PPI, Shn3 inh set2, Beta apoptosis, Gli-Sufu antag, CSC inhib)
COc1ccc(S(=O)(=O)Nc2ccc3c(c2)C(=O)N([C@@H](C)CO)C[C@@H](C)[C@@H](CN(C)S(=O)(=O)c2ccc(C)cc2)OCCCC[C@@H](C)O3)cc1	PAX8 reporter 67.1 (no result: Mdm2 MdmX PPI, Shn3 inh set2, Beta apoptosis, Gli-Sufu antag, CSC inhib)
C[C@@H]1CCCCO[C@@H](CN(C)C(=O)C2CCCCC2)[C@H](C)CN([C@@H](C)CO)C(=O)c2cc(NS(=O)(=O)c3ccc(Cl)cc3)ccc2O1	PAX8 reporter 80.7 (no result: Mdm2 MdmX PPI, Shn3 inh set2, Beta apoptosis, Gli-Sufu antag, CSC inhib)
Cc1ccc(S(=O)(=O)Nc2ccc3c(c2)C(=O)N([C@H](C)CO)C[C@H](C)[C@H](CN(C)C(=O)C2CCCCC2)OCCCC[C@H](C)O3)cc1	none (no result: Mdm2 MdmX PPI, Shn3 inh set2, Beta apoptosis, Gli-Sufu antag, CSC inhib)
CCCN(C)C[C@H]1Oc2cc(-c3ccc(C#N)cc3)ccc2S(=O)(=O)N([C@@H](C)CO)C[C@H]1C	none (no result: Mdm2 MdmX PPI, Shn3 inh set2, Beta apoptosis, Gli-Sufu antag, CSC inhib)
COc1ccc(S(=O)(=O)Nc2ccc3c(c2)C(=O)N([C@@H](C)CO)C[C@H](C)[C@@H](CN(C)Cc2ccc(C(F)(F)F)cc2)OCCCC[C@H](C)O3)cc1	PAX8 reporter 106.0 (no result: Mdm2 MdmX PPI, Shn3 inh set2, Beta apoptosis, Gli-Sufu antag, CSC inhib)
C[C@H]1CCCCO[C@H](CN(C)C(=O)C2CCCCC2)[C@@H](C)CN([C@@H](C)CO)C(=O)c2cc(NS(=O)(=O)c3ccc(Cl)cc3)ccc2O1	PAX8 reporter 86.5 (no result: Mdm2 MdmX PPI, Shn3 inh set2, Beta apoptosis, Gli-Sufu antag, CSC inhib)
COc1ccc(CCNC(=O)c2cc(C(=O)c3cc(C)ccc3O)cn(CCc3ccc(OC)cc3)c2=O)cc1	none (no result: PAX8 reporter)
O=C(C1CC1)N1C[C@@H]2[C@H](c3ccccc31)[C@H](CO)N2S(=O)(=O)c1ccccc1	none (no result: Mdm2 MdmX PPI, Shn3 inh set2, Beta apoptosis, Gli-Sufu antag, CSC inhib)
C[C@@H]1CN([C@H](C)CO)C(=O)c2cc(NS(=O)(=O)c3ccc(Cl)cc3)ccc2O[C@@H](C)CCCCO[C@@H]1CN(C)S(C)(=O)=O	none (no result: Mdm2 MdmX PPI, Shn3 inh set2, Beta apoptosis, Gli-Sufu antag, CSC inhib)
O=C(N/N=C/c1cn(-c2cccs2)nc1-c1ccccc1)c1ccccc1Br	CSC inhib 83
CCCC(O)(c1ccc(Cl)cc1)C(CN1CCOCC1)c1ccc(Cl)cc1 (stereo not drawn)	CSC inhib 94
O=C(c1cccc(S(=O)(=O)N2CCc3ccccc3C2)c1)N1CCN(c2ccc(O)cc2)CC1	CSC inhib 156
O=C(NC1CCCCC1)N1C[C@@H]2N[C@H](C1)C2c1ccc(-c2cccc(F)c2)cc1 (stereo partly drawn)	PAX8 reporter 62.6! (no result: Mdm2 MdmX PPI, Shn3 inh set2, Beta apoptosis, Gli-Sufu antag, CSC inhib)
O=C(Nc1cccc(F)c1)N[C@@H]1CC[C@@H](CCNS(=O)(=O)c2cccc(Cl)c2)O[C@@H]1CO	PAX8 reporter 106.5 (no result: Mdm2 MdmX PPI, Shn3 inh set2, Beta apoptosis, Gli-Sufu antag, CSC inhib)
CCC(=O)N[C@@H]1CC[C@@H](CC(=O)OC)O[C@H]1CO	none (no result: Mdm2 MdmX PPI, Shn3 inh set2, Beta apoptosis, Gli-Sufu antag, CSC inhib)
COc1ccccc1Nc1nc(-c2sc(NC(=O)c3ccco3)nc2C)cs1	none
[O-][N+]1=c2ccc(Nc3ccccc3)cc2=NC12CCCCC2	Beta apoptosis 107, CSC inhib 80 (no result: Mdm2 MdmX PPI)
CCCCCCCCCCCCCCCC[n+]1ccccc1	Shn3 inh set2 96.8, PAX8 reporter 94.6, Gli-Sufu antag 83.5 (no result: Mdm2 MdmX PPI, Beta apoptosis, CSC inhib)
CC(=O)OCC(=O)Nc1cc(S(=O)(=O)N2CCCCCC2)ccc1Cl	none
COC(=O)C[C@H]1CC[C@H]2[C@H](COc3ccc(NC(=O)Nc4c(C)noc4C)cc3C(=O)N2C)O1	none (no result: Mdm2 MdmX PPI, Shn3 inh set2, Beta apoptosis, Gli-Sufu antag, CSC inhib)
Cn1cc(CN2CCN(c3ccc(Cl)cn3)CC2)c(-c2ccccc2F)n1	none
COCC(=O)Nc1ccc2c(c1)C(=O)N(C)[C@@H]1CC[C@H](CC(=O)NCc3ccccc3)O[C@@H]1CO2	none (no result: Mdm2 MdmX PPI, Shn3 inh set2, Beta apoptosis, Gli-Sufu antag, CSC inhib)
O=C(N[C@H]1C/C=C\C[C@H](CC(=O)N(CCO)Cc2ccccc2)C(=O)N[C@H](Cc2c[nH]c3ccccc23)COC1=O)OCC1c2ccccc2-c2ccccc21	none (no result: CSC inhib)
COc1ccc(-c2sc3cc(OC)c(OC)cc3c2C#CC2(O)CCCCC2)cc1	CSC inhib 125.1
Cc1ccc(C(=O)COC(=O)c2cn(-c3ccccc3)nc2-c2ccccc2)cc1[N+](=O)[O-]	Beta apoptosis 99.4, CSC inhib inconclusive
C[C@H](CO)N1C[C@H](C)[C@@H](CN(C)S(=O)(=O)c2ccccc2)Oc2ccc(NC(=O)C3CC3)cc2CC1=O	none (no result: Mdm2 MdmX PPI, Shn3 inh set2, Beta apoptosis, Gli-Sufu antag, CSC inhib)
S=C1NCCc2ccc(Cl)cc2C1c1ccccc1Cl (stereo not drawn)	none (no result: PAX8 reporter)
C[C@@H]1CCCCO[C@H](CN(C)C(=O)C2CCCCC2)[C@H](C)CN([C@H](C)CO)C(=O)c2cc(NS(=O)(=O)c3ccc(Cl)cc3)ccc2O1	PAX8 reporter 67.2 (no result: Mdm2 MdmX PPI, Shn3 inh set2, Beta apoptosis, Gli-Sufu antag, CSC inhib)
